Assay results: PubChem BioAssay (NCATS)
Results filed as inconclusive are left out. Active and inactive are the calls of the source. The call rests on the fitted dose curve; in most records, active means well fitted curve in the direction sought with a large enough effect; inconclusive means small, poorly fitted or top-dose-only effect, or another doubt; inactive means no such curve, though single readings can be large; an effect the other way counts as inactive or inconclusive. *1 amine or outer side, *2 acyl side, *3 side chain or, on linkers, in order; H or OH if unused. Where a SMILES comes first, the peptide text is derived from it. [ ]: non-standard residue; d: D form. The star is where a group is joined. X13 = O=C(C(CC(O)CO)O[*:1])[*:2]; NMeV = CN[CH](C(=O)O)C(C)C; βNA = c1ccc2cc(N*)ccc2c1; Cbz = O=C(OCc1ccccc1)*; NMeA = CN[CH](C)C(=O)O; βAla = NCCC(=O)O

Legend:
CRL-7250 = normal cell line; assay: Cytotoxic Profiling of Annotated Libraries Using Quantitative High-Throughput Screening (AID 1296008); conditions: Five cell lines viability, CellTiter-Glo ATP luminescence, 48-72 h; max response: active compounds read low; further: nearly all actives have a fitted effect of over 60% in size; on max response: on the % scale 0 is the no-effect control and ±100 the full control effect
Outline: (§1)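 Cytotoxicity was measured as CellTiter-Glo ATP luminescence, read after 10 min at room temperature. Compound treatment of the cells lasted 48 or 72 hr at 37 degrees Celsius in a qHTS format.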

HEK293 = assay: as above; conditions: Five cell lines viability, CellTiter-Glo ATP luminescence, 48-72 h; max response: active compounds read low
Outline: as §1

HaCat [1] = assay: as above; conditions: Five cell lines viability, CellTiter-Glo ATP luminescence, 48-72 h; max response: active compounds read low
Outline: as §1

KB-3-1 = assay: as above; conditions: Five cell lines viability, CellTiter-Glo ATP luminescence, 48-72 h; max response: active compounds read low
Outline: as §1

NIH3T3 [2] = assay: as above; conditions: Five cell lines viability, CellTiter-Glo ATP luminescence, 48-72 h; max response: active compounds read low
Outline: as §1

HACAT [3] = assay: qHTS assay to identify novel small-molecules to repurpose for Merkel cell carcinoma treatment (AID 1296009); conditions: MCC and control cell lines, CellTiter-Glo viability, 72 h; at 44.8 µM (top of the series) unless noted; further: nearly all actives have a fitted effect of over 60% in size
Outline: (§2)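 Cell viability, measured as CellTiter-Glo luminescence, was normalized between DMSO and no-cell wells. The cells had been exposed to 8- or 11-point compound dilutions for 72 hr at 37 degree celsius.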

NIH3T3 [4] = assay: as above; conditions: MCC and control cell lines, CellTiter-Glo viability, 72 h; at 44.8 µM (top of the series) unless noted
Outline: as §2

C33A = assay: Primary qHTS to identify gynecologic anti-cancer compounds using libraries of approved drugs and bioactive compounds (AID 1345084); conditions: Gynecologic cancer cell panel viability, ATPlite luminescence, 48 h; series mostly up to 57.5 µM; further: on the % scale 0 is the no-effect control and ±100 the full control effect; nearly all actives have a fitted effect of over 55% in size
Outline: (§3)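 Measured: luminescence after ATPlite addition (15 min, RT). Exposure: 48 h, 37 C, 5% CO2.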

CAOV3 = assay: as above; conditions: Gynecologic cancer cell panel viability, ATPlite luminescence, 48 h; series mostly up to 57.5 µM
Outline: as §3

CASKI = assay: as above; conditions: Gynecologic cancer cell panel viability, ATPlite luminescence, 48 h; series mostly up to 57.5 µM
Outline: as §3

Es-2 = assay: as above; conditions: Gynecologic cancer cell panel viability, ATPlite luminescence, 48 h; series mostly up to 57.5 µM
Outline: as §3

HeLa = assay: as above; conditions: Gynecologic cancer cell panel viability, ATPlite luminescence, 48 h; series mostly up to 57.5 µM
Outline: as §3

Hek293T = assay: as above; conditions: Gynecologic cancer cell panel viability, ATPlite luminescence, 48 h, control line for the selectivity index; series mostly up to 57.5 µM
Outline: as §3

JEG-3 = assay: as above; conditions: Gynecologic cancer cell panel viability, ATPlite luminescence, 48 h; series mostly up to 57.5 µM
Outline: as §3

OV90 = assay: as above; conditions: Gynecologic cancer cell panel viability, ATPlite luminescence, 48 h; series mostly up to 57.5 µM
Outline: as §3

PA-1 = assay: as above; conditions: Gynecologic cancer cell panel viability, ATPlite luminescence, 48 h; series mostly up to 57.5 µM
Outline: as §3

CC1C2=CC(=O)OC2(O)CC2C1C(O)CC1C(C)(CO)CCCC21C (stereo unspecified)
inactive: outcome (CRL-7250) | max response (HEK293) 2.57% | outcome (HaCat [1]) | max response (KB-3-1) 0.829% | outcome (NIH3T3 [2]) | outcome (HACAT [3]) | outcome (NIH3T3 [4]) | Potency (C33A) | Potency (CAOV3) | outcome (CASKI) | Potency (Es-2) | Potency (HeLa) | Potency (Hek293T) | Potency (JEG-3) | Potency (OV90) | Potency (PA-1)

CCCC1=CC2=C(CO1)C(=O)C(C)(O)C(OC(=O)c1c(C)cc(OC)cc1O)C2 (stereo unspecified)
inactive: max response (CRL-7250) -6.12% | max response (HEK293) -3.53% | outcome (HaCat [1]) | outcome (KB-3-1) | outcome (NIH3T3 [2]) | outcome (HACAT [3]) inactive [at 17.4 µM] | outcome (NIH3T3 [4]) inactive [at 17.4 µM] | Potency (C33A) | Potency (CAOV3) | outcome (CASKI) | Potency (Es-2) | Potency (HeLa) | Potency (Hek293T) | Potency (JEG-3) | Potency (OV90) | Potency (PA-1)

CC(C)=CCC/C(C)=C/CO[C@@H]1O[C@H](CO[C@@H]2OC[C@](O)(CO)[C@H]2O)[C@@H](O)[C@H](O)[C@H]1O
inactive: max response (CRL-7250) 2.57% | max response (HEK293) -12.6% | outcome (HaCat [1]) | outcome (KB-3-1) | outcome (NIH3T3 [2]) | outcome (HACAT [3]) inactive [at 17.4 µM] | outcome (NIH3T3 [4]) inactive [at 17.4 µM] | Potency (C33A) | Potency (CAOV3) | outcome (CASKI) | Potency (Es-2) | Potency (HeLa) | Potency (Hek293T) | Potency (JEG-3) | Potency (OV90) | Potency (PA-1)

C=C1CCC2C(C)(C(=O)O)CCCC2(C)C1CC/C(C)=C\CO (stereo unspecified)
inactive: max response (CRL-7250) -2.2% | max response (HEK293) -6.37% | outcome (HaCat [1]) | outcome (KB-3-1) | outcome (NIH3T3 [2]) | outcome (HACAT [3]) | outcome (NIH3T3 [4]) | Potency (C33A) | Potency (CAOV3) | outcome (CASKI) | Potency (Es-2) | Potency (HeLa) | Potency (Hek293T) | Potency (JEG-3) | Potency (OV90) | Potency (PA-1)

C=C[C@@]1(C)CCC2=C([C@H]1OC(C)=O)[C@H](OC(C)=O)CC1[C@](C)(C(=O)OC)CC[C@H](OC(C)=O)[C@]21C (stereo partly specified)
inactive: max response (CRL-7250) -6.44% | max response (HEK293) 0.95% | outcome (HaCat [1]) | outcome (KB-3-1) | outcome (NIH3T3 [2]) | outcome (HACAT [3]) inactive [at 17.4 µM] | outcome (NIH3T3 [4]) inactive [at 17.4 µM] | Potency (C33A) | Potency (CAOV3) | outcome (CASKI) | Potency (Es-2) | Potency (HeLa) | Potency (Hek293T) | Potency (JEG-3) | Potency (OV90) | Potency (PA-1)

CCC(C)C1NC(=O)C2CCCN2C(=O)C(CC(O)CO)OC(=O)CCNC(=O)C(C)N(C)C(=O)C(C(C)C)N(C)C1=O (stereo unspecified) (cyclo([X13]PI[NMeV][NMeA][βAla]); configuration not given here)
inactive: max response (CRL-7250) -8.24% | max response (HEK293) 2.6% | outcome (HaCat [1]) | max response (KB-3-1) 9.21% | outcome (NIH3T3 [2]) | outcome (HACAT [3]) inactive [at 17.4 µM] | outcome (NIH3T3 [4]) inactive [at 17.4 µM] | Potency (C33A) | Potency (CAOV3) | outcome (CASKI) | Potency (Es-2) | Potency (HeLa) | Potency (Hek293T) | Potency (JEG-3) | Potency (OV90) | Potency (PA-1)

CC1(C)CC[C@]2(C(=O)O)CC[C@]3(C)C(=CCC4[C@@]5(C)C[C@H](O)[C@H](O[C@@H]6O[C@H](CO)[C@@H](O)[C@H](O)[C@H]6O)[C@@](C)(CO)C5[C@H](O)C[C@]43C)[C@@H]2C1 (stereo partly specified)
inactive: max response (CRL-7250) 3.07% | max response (HEK293) 0.861% | outcome (HaCat [1]) | max response (KB-3-1) 3.96% | outcome (NIH3T3 [2]) | outcome (HACAT [3]) inactive [at 17.4 µM] | outcome (NIH3T3 [4]) inactive [at 17.4 µM] | Potency (C33A) | Potency (CAOV3) | outcome (CASKI) | Potency (Es-2) | Potency (HeLa) | Potency (Hek293T) | Potency (JEG-3) | Potency (OV90) | Potency (PA-1)

CC(C)CC(NC(=O)OCc1ccccc1)C(=O)NC(CC(C)C)C(=O)NC(CCC(=O)O)C(=O)Nc1ccc2ccccc2c1 (stereo not drawn) (Cbz-Leu-Leu-Glu-βNA; configuration not given here)
inactive: max response (CRL-7250) -12.3% | max response (HEK293) -0.688% | outcome (HaCat [1]) | outcome (KB-3-1) | outcome (NIH3T3 [2]) | outcome (HACAT [3]) | outcome (NIH3T3 [4]) | Potency (C33A) | Potency (CAOV3) | outcome (CASKI) | Potency (Es-2) | Potency (HeLa) | Potency (Hek293T) | Potency (JEG-3) | Potency (OV90) | Potency (PA-1)

C[C@@]1(C(=O)O)CCC[C@@]2(C)C3=CC[C@H]4C[C@@]3(CC[C@H]12)CC4(O)CO (stereo partly specified)
inactive: max response (CRL-7250) -19% | max response (HEK293) 4.94% | outcome (HaCat [1]) | outcome (KB-3-1) | outcome (NIH3T3 [2]) | outcome (HACAT [3]) | outcome (NIH3T3 [4]) | Potency (C33A) | Potency (CAOV3) | outcome (CASKI) | Potency (Es-2) | Potency (HeLa) | Potency (Hek293T) | Potency (JEG-3) | Potency (OV90) | Potency (PA-1)

COc1cc(-c2ccc(O)cc2)c(OC)c(O)c1C1=CC(=O)OC1CC(=O)O (stereo unspecified)
inactive: max response (CRL-7250) 2.67% | max response (HEK293) 1.87% | outcome (HaCat [1]) | max response (KB-3-1) -5.37% | outcome (NIH3T3 [2]) | outcome (HACAT [3]) | outcome (NIH3T3 [4]) | Potency (C33A) | Potency (CAOV3) | outcome (CASKI) | Potency (Es-2) | Potency (HeLa) | Potency (Hek293T) | Potency (JEG-3) | Potency (OV90) | Potency (PA-1)

COc1cc([C@H]2OC[C@](O)(Cc3ccc(O[C@@H]4O[C@H](CO)[C@@H](O)[C@H](O)[C@H]4O)c(OC)c3)[C@@H]2CO)ccc1O
inactive: max response (CRL-7250) -8.35% | max response (HEK293) 1.25% | outcome (HaCat [1]) | max response (KB-3-1) 0.848% | outcome (NIH3T3 [2]) | outcome (HACAT [3]) inactive [at 17.4 µM] | outcome (NIH3T3 [4]) inactive [at 17.4 µM] | Potency (C33A) | Potency (CAOV3) | outcome (CASKI) | Potency (Es-2) | Potency (HeLa) | Potency (Hek293T) | Potency (JEG-3) | Potency (OV90) | Potency (PA-1)
